A selection: hits, their analogues and other compounds. The true share with any hit is near 2.1%.
LANA-H2B inh: blocks KSHV LANA binding to histone H2A/H2B. inhibition, % (no concentration beside the values). Q9QR71. cell-free LANA-H2A/H2B peptide, fluorescence polarization. hit rate 0.6% among 320,000; in the data active = inhibition mostly above about 10%, no sharp cut-off; inactive = mostly below about 6.7%
Mot1-301 SUMO: SUMOylation pathway inhibition by Mot1-301 growth rescue; S. cerevisiae Mot1-301 growth rescue, ATP luminescence, 38.5C; percent above DMSO median, 100 means doubled; growth rescue, % at 18.8 µM; hit rate 1% among 320,000; AID 2716;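 active = every valid replicate shows activation above 250% relative to neutral control wells; inactive = the rest, any valid replicate at or below 250%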;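 also: OY570 slx delta 5 strain wells were the positive control but not used for scaling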
HDAC3 inhib: blocks human histone deacetylase 3 | inhibition, % at 8.3 µM | recombinant HDAC3, fluorogenic peptide/trypsin coupled, fluorescence | AID 2718 | O15379 | hit rate 0.15% among 320,000; in the data active = inhibition above about 26%, passing the limit was not always enough
Target sequence (O15379 whole entry, looked up): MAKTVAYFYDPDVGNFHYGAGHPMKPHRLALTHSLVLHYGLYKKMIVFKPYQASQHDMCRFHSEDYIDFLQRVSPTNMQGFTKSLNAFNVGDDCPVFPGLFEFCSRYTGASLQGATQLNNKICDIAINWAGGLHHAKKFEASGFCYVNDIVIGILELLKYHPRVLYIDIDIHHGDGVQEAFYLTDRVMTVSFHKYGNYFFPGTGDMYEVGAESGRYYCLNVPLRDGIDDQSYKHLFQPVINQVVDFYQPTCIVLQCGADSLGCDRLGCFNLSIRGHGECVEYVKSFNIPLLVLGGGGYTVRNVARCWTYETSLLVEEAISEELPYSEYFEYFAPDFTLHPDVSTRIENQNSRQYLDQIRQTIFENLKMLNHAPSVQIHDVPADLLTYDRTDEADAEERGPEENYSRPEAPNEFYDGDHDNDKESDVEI
IDE act: boosts human insulin-degrading enzyme activity in HEK cells; P14735; FAbeta-B cleavage, fluorescence polarization; 0% vehicle, 100% cell-free pure enzyme wells; activation, % at 5.96 µM; hit rate 0.073% among 340,000;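 active = activation above the mean of all tested compounds plus 3 SD, set per screening campaign, cut at about 17% in these data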
IDE cell inh: cellular human IDE inhibition; P14735; HEK cells, FAbetaB cleavage, fluorescence polarization; inhibition, % at 5.59 µM; hit rate 0.41% among 320,000;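 active = percent inhibition above the average of all tested compounds plus 3 SD, set per screening campaign, cut at about 16% in these data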;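 also: IDE supplied by intact live HEK cells; FP after avidin binding of uncleaved biotin substrate so inhibition keeps polarization high; 0% = DMSO wells and 100% = 60 µM reference IDE inhibitor Ii1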
Mot1 SUMO dose: yeast SUMO pathway inhibition in dose response | shares compounds with Mot1-301 SUMO | S. cerevisiae Mot1-301 galactose growth, ATP luminescence, 24 h; -100 = growth of slx-deleted rescue strain | growth activity, percent, % at 42 µM | 2,300 tested, under 10 active;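 active = Signal drops as the depositor expects, and the fitted half-maximal dose is no more than ten times the top valid tested dose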;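 also: more negative values mean stronger growth rescue toward the control strain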
* marks the source's active call; other numbers are inactive results; nt = not tested or not shown; + = active, no number.

SMILES	LANA-H2B inh	Mot1-301 SUMO	HDAC3 inhib	IDE act	IDE cell inh	Mot1 SUMO dose
CCN1CCCC1CNS(=O)(=O)c1c(C)cc(C)cc1C (stereo not given)	-2	-4	11	0	0	nt
Cc1ccc(NC(=O)Cn2c(=O)c(C)nc3ccccc32)cc1	0	11	2	2	3	nt
O=C(NCc1ccco1)c1ccc(Br)c(S(=O)(=O)N2CCCCC2)c1	1	584*	2	2	-4	2
COc1cc2c(cc1OC)CN(C(=O)Cc1c(F)cccc1Cl)CC2	4	475*	4	3	-5	1
COc1ccc(C(=O)NNC(=O)Cc2nc3nc(C)cc(C)n3n2)cc1	-2	-16	3	1	4	nt
CC(=Nc1ccccc1)C1=C(O)CC(C)(C)CC1=O	2	432*	4	7	2	1
CN=C(Nc1cccnc1)c1ccccc1	-1	421*	-4	-3	3	0
COc1cccc(NC(=O)CN(C)C(=O)CNC(=O)c2ccc3ccccc3c2)c1	0	-5	-1	3	3	nt
Cc1sc2ncn(C(C)C(=O)OC3CCCCC3)c(=O)c2c1C (stereo not given)	-2	379*	5	1	1	0
Cn1c(=O)c2c(ncn2CC(=O)OCC(=O)Nc2ccc(Cl)cc2)n(C)c1=O	0	847*	6	-1	-2	0
COc1cccc(NC(=O)CNC(=O)c2ccc(C)cc2)c1	-3	499*	-16	1	3	0
Cc1ccc(NC(=O)/C=N/OCC(=O)NCc2ccccc2Cl)cc1	-5	464*	1	2	0	0
Cn1c(=NC(=O)COc2ccccc2)sc2cc(F)cc(F)c21	-3	448*	nt	nt	-4	0
CCN1CCCC(NC(=O)c2scc3c2CCCC3)C1 (stereo not given)	0	659*	1	-1	-1	0
COc1cc(/C=C/C(=O)O)cc(S(=O)(=O)N2CCN(S(=O)(=O)c3ccc(Cl)cc3)CC2)c1OC	1	352	0	0	-2	nt
COC(=O)c1sc(S(=O)(=O)NC(Cc2ccccc2)C(=O)O)c(C(=O)OC)c1C (stereo not given)	-4	7	0	5	3	nt
CCc1ccc(NC(=S)N(Cc2ccccc2)Cc2ccccn2)cc1	-9	6	3	3	0	nt
CCOC(=O)C1=C(C)NC(=O)CC1c1cc2c(cc1[N+](=O)[O-])OCO2 (stereo not given)	5	937*	5	3	1	-1
COc1ccc(CCNC(=O)c2cc(S(=O)(=O)N3CCCCC3)c[nH]2)cc1OC	5	-4	nt	0	4	nt
CN(C)S(=O)(=O)c1ccc(C(=O)NCC2(N3CCCCC3)CCCCC2)cc1	2	0	-10	0	0	nt
CCc1nnc(NC(=O)C2CCCN(C(=O)c3ccc(Cl)cc3)C2)s1 (stereo not given)	-1	-1	0	-1	-3	nt
O=C(/C=C/NNC(=O)c1ccc(Br)cc1)c1ccccc1	1	399*	1	1	1	1
COc1ccc(CN(C)C(=O)c2sccc2-c2ccccc2)c(OC)c1	0	485*	4	-2	-3	0
Cc1ccc(Cl)c(N/C=C/C(=O)c2ccccc2)c1	0	70	-1	-1	2	nt
Cc1cc(NC(=O)c2ccc(N3C(=O)C4C5C=CC(C5)C4C3=O)cc2)no1 (stereo not given)	1	12	-4	-1	1	nt
SMILES	LANA-H2B inh	Mot1-301 SUMO	HDAC3 inhib	IDE act	IDE cell inh	Mot1 SUMO dose
Cc1nn(CCCC(=O)NCc2ccccc2)c(=O)c2nn(-c3ccccc3)c(C)c12	0	-3	-6	1	-1	nt
COc1ccc(S(=O)(=O)N(C)C[C@@H]2Oc3c(NS(=O)(=O)c4cn(C)cn4)cccc3C(=O)N([C@@H](C)CO)C[C@@H]2C)cc1	0	-6	-2	4	4	nt
O=C(NCC(c1ccco1)N1CCCC1)c1cc2ccccc2s1 (stereo not given)	3	0	4	4	-7	nt
Cc1nc(N2CCN(C(=O)c3cnccn3)CC2)c2c3c(sc2n1)CC(C(C)(C)C)CC3 (stereo not given)	3	-11	-4	2	3	nt
CC(=O)c1c(Nc2cccc(F)c2)oc(C)cc1=O	-2	952*	nt	6	2	0
O=C1c2ccccc2C(=O)c2c1cccc2N1CCCC1	0	22	9	6	3	nt
COc1ccc(-c2cc(CC3(C(=O)O)CCN(C(=O)OC(C)(C)C)CC3)on2)c(OC)c1	-3	381*	13	3	-3	1
COc1cc(OC)c2cc(C(=O)N[C@H](C(=O)N3CCC[C@H]3C(=O)O)C(C)C)n(C)c2c1	-4	-12	-8	3	5	nt
COc1ccc(CCNC(=O)c2cc(-c3ccco3)on2)cc1OC	6	566*	0	7	-1	-1
O=C(COc1ncnc2ccccc12)Nc1ccc(Cl)c(S(=O)(=O)N2CCOCC2)c1	0	384*	8	-2	1	0
O=c1[nH]c(=O)n(C2CCCO2)cc1Br (stereo not given)	-3	678*	-5	3	-3	1
Nc1nc(NCCO)nc(N2CCCCCC2)c1[N+](=O)[O-]	-2	-4	-5	2	4	nt
Cc1ccc(C(=O)OCC(=O)N2CCC(c3ccccc3)=N2)cc1	0	-9	-5	4	4	nt
Cc1cc2c(cc1C)-c1nnc(-c3ccc4ccccc4n3)n1C(C)(C)C2	-2	644*	-3	nt	0	0
Cc1cc(C)n(C(=O)CNC(=O)c2ccccc2F)n1	4	-7	3	5	3	nt
O=c1c2ccccc2oc2cc(-c3ccc(CN4CCOCC4)cc3)ccc12	-5	0	-7	-14	4	nt
O=C(Nc1sc2c(c1C(=O)O)CCC2)c1ccccc1Cl	3	341	0	0	-5	nt
CC(=O)NC(CC(C)C)C(=O)NC(CO)C(=O)NC(CCC(=O)O)C(=O)NC(C)C(=O)NC(CC(C)C)C(N)=O (stereo not given)	5	782*	-13	4	1	0
Cc1c(NC(=O)c2ccc(N(C)S(C)(=O)=O)cc2)c(=O)n(-c2ccccc2)n1C	-5	+	-5	-4	4	1
COc1cccc(C(C(=O)NC(C)(C)C)N(CCc2ccccc2)C(=O)CCC(=O)Nc2cc(C)on2)c1OC (stereo not given)	0	0	6	2	-4	nt
COc1ccccc1NC(=O)CN(c1ccc(C)cc1)S(=O)(=O)c1c(C)n[nH]c1C	-6	981*	1	5	9	1
CCOC(=O)c1ccc(S(=O)(=O)NNc2ccc(C(F)(F)F)cn2)cc1	3	3	-2	1	-4	nt

From PubChem
